# Results as given in the supplement of paper PMC3334620.
# In all, about 33,000 sequences were measured (“E-score (-0.5 to 0.5)”: median about -0.053, highest 2% from about 0.37 on). For the sample, the highest values were picked, then their nearest neighbours and some sequences at random.
# Molecular target: Hap1 (UniProt P0CE41)
# Experiment: PBM E-score (8-mer binding enrichment) (E-score (-0.5 to 0.5)); higher = stronger / more preferred TF binding
# Conditions: protein concentration: 200 nM; construct: GST-DNA-binding domain
# Method: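 Universal 'all 10-mer' protein binding microarrays (Agilent AMADID 015681) probed with GST-tagged S. cerevisiae TFs (full-length or DBD) made by in vitro transcription/translation (PURExpress), about 100-200 nM. Bound TF was detected with fluorescent anti-GST. Each ungapped 8-mer (which stands for itself and its reverse complement) is scored by the PBM enrichment score (E-score), a modified Wilcoxon-Mann-Whitney statistic from -0.5 to +0.5, computed with the Universal PBM Analysis Suite. Scale: above 0.35 generally sequence-specific binding.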
# Chain of UniProt P0CE41 (P0CE41 whole entry): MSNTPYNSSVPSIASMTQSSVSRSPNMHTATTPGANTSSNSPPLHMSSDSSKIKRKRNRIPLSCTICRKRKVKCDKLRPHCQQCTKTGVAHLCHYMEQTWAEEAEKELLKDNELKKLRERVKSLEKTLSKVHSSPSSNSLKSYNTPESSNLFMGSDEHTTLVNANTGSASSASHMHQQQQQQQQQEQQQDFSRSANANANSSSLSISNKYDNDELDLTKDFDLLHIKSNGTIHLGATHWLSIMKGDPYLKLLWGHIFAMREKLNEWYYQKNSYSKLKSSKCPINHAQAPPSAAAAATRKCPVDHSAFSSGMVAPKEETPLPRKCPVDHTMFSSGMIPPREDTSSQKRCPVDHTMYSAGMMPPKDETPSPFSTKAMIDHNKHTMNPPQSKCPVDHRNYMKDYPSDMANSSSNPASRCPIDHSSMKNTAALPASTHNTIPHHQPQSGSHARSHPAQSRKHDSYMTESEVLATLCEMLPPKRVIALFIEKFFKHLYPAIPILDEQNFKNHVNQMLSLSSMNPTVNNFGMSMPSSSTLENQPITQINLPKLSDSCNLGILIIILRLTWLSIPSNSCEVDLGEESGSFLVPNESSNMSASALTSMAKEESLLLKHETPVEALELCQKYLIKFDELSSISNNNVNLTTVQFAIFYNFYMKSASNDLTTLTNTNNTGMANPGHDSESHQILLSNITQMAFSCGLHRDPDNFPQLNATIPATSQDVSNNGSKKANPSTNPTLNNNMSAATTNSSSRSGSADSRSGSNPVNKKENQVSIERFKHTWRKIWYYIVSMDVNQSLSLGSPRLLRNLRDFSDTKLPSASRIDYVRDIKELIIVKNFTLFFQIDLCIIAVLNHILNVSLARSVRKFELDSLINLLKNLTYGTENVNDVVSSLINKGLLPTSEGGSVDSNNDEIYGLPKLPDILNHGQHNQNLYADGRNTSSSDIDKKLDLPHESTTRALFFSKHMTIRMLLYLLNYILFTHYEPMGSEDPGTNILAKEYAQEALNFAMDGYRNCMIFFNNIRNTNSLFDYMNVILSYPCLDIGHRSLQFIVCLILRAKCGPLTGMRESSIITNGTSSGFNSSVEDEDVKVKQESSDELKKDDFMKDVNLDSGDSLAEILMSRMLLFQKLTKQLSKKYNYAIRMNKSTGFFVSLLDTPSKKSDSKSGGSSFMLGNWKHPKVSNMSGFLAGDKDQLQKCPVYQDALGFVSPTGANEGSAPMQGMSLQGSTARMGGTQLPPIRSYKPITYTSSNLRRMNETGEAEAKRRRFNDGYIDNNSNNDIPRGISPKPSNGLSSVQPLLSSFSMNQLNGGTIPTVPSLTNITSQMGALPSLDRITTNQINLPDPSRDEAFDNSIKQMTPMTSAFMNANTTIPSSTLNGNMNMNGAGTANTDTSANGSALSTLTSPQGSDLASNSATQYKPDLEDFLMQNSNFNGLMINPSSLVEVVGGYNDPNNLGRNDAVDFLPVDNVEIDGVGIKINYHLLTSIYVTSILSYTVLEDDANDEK
row,Sequence,PBM E-score
1,GCCGATAC,0.417
2,ACTCCGGC,0.389
3,ACCTTATC,0.139
4,CATATCGG,0.404
5,AAGTCGAG,-0.359
6,ACCGGGGA,0.284
7,GTAACGGA,0.401
8,ATAACCGA,0.386
9,GTTTCCAA,-0.238
10,CTCGGACA,0.415
11,TGAAGGCA,-0.35
12,CAGGTTTA,-0.0176
13,CCGATCGG,0.402
14,CTCCAGAG,-0.0749
15,GGGCGTTA,0.147
16,TCTTGTCA,-0.139
17,CGGTGCTC,0.161
18,CGGGATTC,0.292
19,CGGCCCGA,0.398
20,AGATTATA,-0.0616
21,ATCGCCCA,-0.0821
22,GCCTGGAA,-0.233
23,TACCGAAA,0.188
24,AGGTTTTA,0.0786
25,AAAGCCGC,0.305

row,Sequence,PBM E-score
1,CCACTGAG,-0.235
2,GAAGCCGA,0.308
3,CACCGAGA,0.259
4,CGGTTAAC,0.203
5,CAGGAAGC,-0.0892
6,CGGGCATA,0.386
7,TCACGCGA,-0.0375
8,AGTTTCCG,0.39
9,ACGGGCCC,0.214
10,ATTCCGAA,0.375
11,AGGCGGAC,0.288
12,CACGTCGG,0.28
13,AATGGGCC,0.0191
14,AGGCCACC,-0.0824
15,GCTTCACC,-0.12
16,CTGTCCGC,0.113
17,GGTCCGCA,0.3
18,ACAAGAGC,-0.109
19,TCCGAGAA,0.381
20,CCCCGATC,0.35
21,GGGAGATA,0.268
22,GCTCAGTA,-0.239
23,GTTGCAAA,-0.0687
24,CGGACCAC,0.279
25,ATACTTCC,0.162

row,Sequence,PBM E-score
1,AACCGAGG,0.148
2,ATCGGATC,0.339
3,ACCCGGTA,0.376
4,TATCCAGA,-0.0797
5,CGCTACGA,0.111
6,ATACGTCA,0.0245
7,ACCGCAAT,0.239
8,CAATCGGG,0.205
9,ACGGACAC,0.278
10,CAGCGGAA,0.139
11,AACGTCCG,0.371
12,GGGCCGAA,0.311
13,AGCGCCAT,-0.113
14,ATCCGAAC,0.355
15,CAAGCTCC,0.00322
16,ATCTAAAA,-0.105
17,GCGGACAA,0.304
18,GCACAGAC,0.0195
19,GAAAGACA,-0.0415
20,ACGCCCAA,-0.133
21,ATTGGTTA,-0.094
22,GGCCTCTA,-0.34
23,TGCTAGAA,-0.118
24,TGACCTAA,-0.158
25,CGCATCCA,-0.0122

row,Sequence,PBM E-score
1,GGATTTAA,0.444
2,AAACCCGC,0.335
3,ATCCGACG,0.333
4,GAGTCGCC,-0.0011
5,CGGAGGTA,0.443
6,AATCGCGC,0.135
7,AGCAGCTG,-0.167
8,GACCCAAA,-0.00261
9,ATTTCCAA,0.0623
10,CTCCGCTA,0.336
11,AGGGCTGG,-0.101
12,ATTTTCCG,0.413
13,AAAGCCCG,0.374
14,AAGCCCGG,0.407
15,CTCTCCGC,0.0772
16,AGCCCTAC,-0.129
17,ACGGACCG,0.328
18,TCGACCAA,-0.331
19,CATCCGAG,0.265
20,ACTATGCA,-0.16
21,CCCGAAGA,0.284
22,GGCCCGTA,0.281
23,GGGTGGAC,0.132
24,AGGGTTAA,-0.259
25,GTTCGGAA,0.312

row,Sequence,PBM E-score
1,CCGCCGTC,0.151
2,TAGCACCA,-0.14
3,CCGAAACA,0.288
4,ATTTCCTG,-0.0599
5,ACCCCCGT,0.126
6,CCAGACGA,-0.0873
7,AGTCCTAA,-0.207
8,AACTCCGG,0.481
9,CAGGTGTA,-0.199
10,GTTCCTGA,-0.242
11,CCATCAAA,-0.17
12,ATCCTCTC,-0.186
13,TACCGGGA,0.387
14,CTCGGAGA,0.407
15,CAAGCCGA,0.24
16,AATGGTGT,-0.0527
17,CCTGGTGC,-0.0907
18,CCCCCGAA,0.312
19,AGTATGCC,0.0174
20,GTACCGCA,0.236
21,CCGCCGGA,0.402
22,CACCCTAC,-0.27
23,AGGTCGCA,0.101
24,GGCCGTTA,0.333
25,CCTCCGAC,0.28

row,Sequence,PBM E-score
1,GAGGGGTA,0.0493
2,TACGGTGA,0.0448
3,AGGCCGGA,0.336
4,ACGATACA,-0.216
5,ATCCGGGA,0.239
6,CGTCCGAA,0.394
7,CCCCGACA,0.302
8,TGCGAAAA,-0.00129
9,GCGGATTA,0.189
10,ATCCGCCA,0.181
11,AGGCGGTA,-0.131
12,CTCACGGA,0.221
13,ACCGAGCT,0.294
14,AGGAAGTA,0.0541
15,GCCGGGCC,0.221
16,AGTAAAGC,-0.00459
17,CGATCGGC,0.312
18,AGGAGTTA,0.292
19,GACGCACC,-0.118
20,GCTCGGCC,0.375
21,GCTCCTAC,-0.0888
22,TCCCGGGA,0.392
23,ATTCGGCA,0.224
24,GACCCCGA,0.285
25,GCCGAGGA,0.294

row,Sequence,PBM E-score
1,ACTAGGTC,-0.0578
2,CCCGGACG,0.388
3,CGACCGGA,0.412
4,ATCCGGCG,0.355
5,TATCCGCA,0.253
6,GCCCTGAA,0.0376
7,CGACCTAA,0.161
8,CGGAGCTC,0.313
9,AAGTCCGG,0.47
10,CGCCGAAG,0.359
11,CCGCTGCA,-0.0239
12,CGCCTACC,-0.0452
13,TGTCCAAA,-0.133
14,AGGTTGTA,-0.112
15,ACCCGGTC,0.222
16,AGGCGCCC,-0.0775
17,CAGCAGTA,-0.352
18,AGGAGATC,-0.098
19,CAAGTCCG,0.39
20,CATCGGAA,0.297
21,AAGGGTCA,-0.124
22,GCCAGAGA,-0.227
23,CGCCGGGC,0.332
24,GTCTTACA,-0.195
25,TCCGAAGA,0.419

row,Sequence,PBM E-score
1,AACTAACA,-0.0716
2,GTGCCGGA,0.406
3,GGCCGTAA,0.377
4,ATCCGATG,0.277
5,GTCGCCGA,0.246
6,AGTCCGGA,0.452
7,TGATTTAA,0.0921
8,ATACCCCC,0.283
9,ATCGGTCC,0.374
10,TAGACCCA,-0.194
11,GGGACCGA,0.329
12,CCGATTCC,0.405
13,ACGATATA,-0.0495
14,CCGAAGTC,0.318
15,CACCATCC,0.0474
16,TCTCCGAA,0.429
17,CACGCCGA,0.169
18,CGGGCGAA,0.375
19,CACCGGCG,0.378
20,AGCGCGGA,0.223
21,GGACTTAA,0.443
22,CGGAGGAA,0.375
23,CGACTTAA,-0.169
24,ACTGTGCG,-0.13
25,AATCGCCT,0.0771

row,Sequence,PBM E-score
1,CGGTTATA,0.371
2,ACAGGAAT,-0.135
3,GTACCGTA,0.0486
4,ATTCGGGC,0.308
5,CGGACCAG,0.304
6,CCGGAGTA,0.435
7,CATTAGCA,-0.142
8,GAGAATGC,0.0329
9,GAGCGCAA,-0.175
10,AACGCGGG,0.267
11,TACTCGGA,0.312
12,ACCGGGCT,0.334
13,TCCCCGAA,0.335
14,CCCGGCCG,0.405
15,ACCATAGT,-0.0861
16,ATACCCGA,0.398
17,CCCTAGCC,-0.138
18,ATCCCCGA,0.44
19,GAATCGGA,0.366
